Holding throughout (format): functional
Test [1] addresses Solute carrier family 2, facilitated glucose transporter member 1 (Homo sapiens) (UniProt P11166). Kind of test: ST_JUDE_LEISH: Cytotoxicity at 2uM final concentration against transgenic Leishmania Mexicana promastigotes LmGLUT1 that are glucose transport deficient and complemented with the human glucose transporter GLUT1. Activity is measured by DNA content using SYBR green in vitro.

The target in test [2] is Hexose transporter 1 (Plasmodium falciparum) (UniProt O97467). Nature of the test: ST_JUDE_LEISH: Cytotoxicity at 2uM final concentration against transgenic Leishmania Mexicana promastigotes LmPfHT that are glucose transport deficient and complemented with the Plasmodium falciparum hexose transporter. Activity is measured by DNA content using SYBR green in vitro.
Test [3] concerns the target Glucose transporter (Leishmania mexicana) (UniProt O61059). Nature of the test: ST_JUDE_LEISH: Cytotoxicity at 2uM final concentration against transgenic Leishmania Mexicana promastigotes LmGT2 that are glucose transport deficient and complemented with the L. Mexicana glucose transporter 2. Activity is measured by DNA content using SYBR green in vitro.

Sequence of Solute carrier family 2, facilitated glucose transporter member 1 (Homo sapiens) (P11166 whole entry): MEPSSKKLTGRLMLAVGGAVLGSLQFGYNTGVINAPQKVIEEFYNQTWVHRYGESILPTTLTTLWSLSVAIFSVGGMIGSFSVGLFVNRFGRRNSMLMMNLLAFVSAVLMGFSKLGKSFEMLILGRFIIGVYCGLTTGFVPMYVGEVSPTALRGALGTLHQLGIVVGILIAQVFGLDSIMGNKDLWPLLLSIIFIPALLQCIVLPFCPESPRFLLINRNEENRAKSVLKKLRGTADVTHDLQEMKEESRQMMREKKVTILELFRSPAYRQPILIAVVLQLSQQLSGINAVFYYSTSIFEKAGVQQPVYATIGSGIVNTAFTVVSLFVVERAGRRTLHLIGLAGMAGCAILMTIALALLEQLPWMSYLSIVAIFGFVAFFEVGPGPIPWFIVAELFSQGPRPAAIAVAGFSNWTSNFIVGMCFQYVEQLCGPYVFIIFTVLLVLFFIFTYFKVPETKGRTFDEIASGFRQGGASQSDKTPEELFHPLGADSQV

For the molecule `COc1ccc(-c2nc(NC(=O)Cc3coc4cc(OC)ccc34)sc2C)cc1`, the inhibition – broadly, the change of the read-out against control, counted positive when it falls – in test [1] was -1.68%; in test [2], 0.45%; in test [3], -0.72%.

In the case of `CCN1CCN(C(=O)NC(C(=O)N2CCCC(COc3ccc(Cc4ccccc4)cc3)C2)c2cccs2)C(=O)C1=O` (stereo not given), the inhibition came to 3.59% in test [1], 3.3% in test [2] and 4.28% in test [3].

For `Nc1nc(Nc2cccc(Cl)c2)ncc1C(=O)NCc1ccncc1`, the inhibition worked out at 9.01% in test [1], 7.86% in test [2] and 8.62% in test [3].

For the molecule `CCN(CC)CCN(Cc1ccc(-c2ccc(Cl)s2)cc1)C(=O)Cn1c(CCc2cccc(F)c2F)nc(=O)c2ccccc21`, the inhibition is 3.75% in test [1], 3.7% in test [2] and 2.15% in test [3].

In the case of `CC(C)COc1ccc(Cl)cc1Cc1ccc(-c2nc3c(F)cccc3[nH]2)o1`, the inhibition was 0.36% in test [1], 0.7% in test [2] and 2.89% in test [3].

As for `Cc1cc(=NN=Cc2ccccc2F)c2ccccc2[nH]1`, the inhibition in test [1] stood at 1.11%; in test [2], 4.77%; in test [3], 1.44%.

Take `CCC[C@@H]([C@@H](CC1CCCCC1)C(=O)N[C@@H](CCCCNS(C)(=O)=O)C(=O)Nc1nccs1)N(O)C=O`: the results for the inhibition in test [1], in test [2] and in test [3] were 1.61%, 3.98% and -0.28%, respectively.

In the case of `CO/C(=C\C=C\c1cc2cc(Cl)c(Cl)cc2[nH]1)C(=O)NC1CCN(CCCc2ccccc2)CC1`, the inhibition in test [1] came to 0.89%; in test [2], 1.14%; in test [3], 2.46%.

Regarding `COc1ccc2ncc(F)c(CCN3CC[C@H](NCc4cc5c(s4)CCCN5)[C@H](O)C3)c2n1`, the inhibition in test [1] worked out at 9.63%; in test [2], 15.1%; in test [3], 2.43%.

As for `Cc1cc(Cl)ccc1N(Cc1ccccc1)c1ccnc(Cl)n1`, the values for the inhibition in test [1], in test [2] and in test [3] were 1.11%, 1.68% and 0.11%, respectively.

Regarding `Cc1cccc(-c2ccc3c(c2)CC(NCc2cccc(-n4ccnc4)c2)C3)c1` (stereo not given), the inhibition in test [1] amounted to 31.8%; in test [2], 41.4%; in test [3], 26.6%.

With `CC(=O)Nc1ccc(S(=O)(=O)Nc2ccc(Nc3nc(C)cc(N(C)C)n3)cc2)cc1`, the inhibition in test [1] is -1.06%; in test [2], 0.57%; in test [3] it was 2.61%.

In the case of `O=C(NOCc1ccccc1)c1cc(Cl)ccc1O`, the inhibition came to 2.44% in test [1], 3.78% in test [2] and 2.15% in test [3].

Consider `O=C(O)C[C@H](NC(=O)c1cc(-c2ccc3c(c2)OCO3)no1)C(=O)O.O=C(O)C[C@H](NC(=O)c1conc1-c1ccc2c(c1)OCO2)C(=O)O`, for which the inhibition was -1.58% in test [1], -1.07% in test [2] and -2.23% in test [3].

Consider `COc1ccc2c(NN=Cc3ccc(Cl)cc3)ccnc2c1`, for which the inhibition came to 3.12% in test [1], 2.42% in test [2] and 4.63% in test [3].

Take `Cc1ccc(NC(=O)c2ccc3ncccc3c2)cc1OC1CCN(Cc2ccco2)C1` (stereo not given): the inhibition in test [1] came out at 0.45%; in test [2], 1.05%; in test [3], 1.55%.

Regarding `CN1CCN(c2ccc(-c3cccc(NC(=O)c4ccc5ccccc5c4)c3)nn2)CC1`, the inhibition is 14% in test [1], 10.9% in test [2] and 7.19% in test [3].

`O=C(NCCN1CCOCC1)c1csc(C2CCCN(C(=O)c3ccc(O)c(-c4cc(Cl)cc(Cl)c4)c3)C2)n1` (stereo not given): the inhibition is 8.92% in test [1], 1.79% in test [2] and 1.85% in test [3].

In the case of `Nc1c2c(nc3ccc(C(=O)Nc4ccccc4)cc13)CCCC2`, the results for the inhibition in test [1], in test [2] and in test [3] were 4.09%, 3.96% and 3.87%, respectively.

In the case of `Cc1nc2ccc(NC(=O)c3cc(S(=O)(=O)N(C)C)ccc3Cl)cc2s1`, the inhibition stood at 10.4% in test [1], 10.6% in test [2] and 10.1% in test [3].

As for `Cc1ccc2c(OCCN3CCC(Cc4ccc5c(c4)NC(=O)CO5)CC3)cc(F)cc2n1`, the inhibition in test [1] worked out at 3.49%; in test [2] it was 2.13%; in test [3] it was 0.63%.

For `Cc1cc(C)cc(Oc2c(C(F)(F)F)oc3c(CN4CC(C)OC(C)C4)c(O)ccc3c2=O)c1` (stereo not given), the inhibition in test [1] is -0.42%; in test [2] it was -1.36%; in test [3], 1.31%.

On to `CCn1cnc2c(Nc3cccc([N+](=O)[O-])c3)nc(N3CCC(N4CCCCC4)CC3)nc21`, for which the inhibition in test [1] is 0.93%; in test [2], 3.03%; in test [3], -0.24%.

`c1ccc(COc2ccc(COc3ccc(Cn4ccnc4)cc3)cc2)cc1`: the inhibition in test [1] is 2.93%; in test [2], 2.15%; in test [3] it was 1.02%.

Take `COc1ccc2nc3cc(Cl)ccc3c(NCCCCN3CCNCC3)c2c1`: the results for the inhibition in test [1], in test [2] and in test [3] were 6.28%, 6.49% and 3.51%, respectively.

With `O=C(NCc1ccc(Cl)c(Cl)c1)c1ccc(C2CCN(Cc3ccc4[nH]cnc4c3)CC2)cc1`, the inhibition in test [1] came out at 2.71%; in test [2] it was 1.42%; in test [3], 0.28%.

For `CN(C)CCOc1cc(NC(=O)Nc2ccc(Oc3ccccc3)cc2)ccc1I`, the inhibition is 1.79% in test [1], 1.64% in test [2] and -1.47% in test [3].

As for `Clc1ccc(CNCCCCCCCNCc2ccc(Cl)c(Cl)c2)cc1Cl`, the inhibition in test [1] was -1.86%; in test [2] it was -1.24%; in test [3] it was -0.86%.

Consider `Cc1nc2ccc3ccc(CNc4ccc(C(=O)CC(CCC(=O)O)C(=O)O)cc4)cc3c2c(=O)[nH]1` (stereo not given), for which the values for the inhibition in test [1], in test [2] and in test [3] were -0.57%, -1.01% and -0.36%, respectively.

For the molecule `N#Cc1cccc(-c2cnc(N)c(-c3nc4cc(S(N)(=O)=O)ccc4[nH]3)c2)c1`, the inhibition in test [1] amounted to 1.03%; in test [2], 1.38%; in test [3] it was 2.21%.

Take `Cc1cc2nc(-c3cc(Br)ccc3O)c(-c3cc(Br)ccc3O)nc2cc1C`: the inhibition in test [1] is -1.26%; in test [2], -1.38%; in test [3], -1.13%.

Turning to `CCOc1ccc(-c2nonc2NC(=O)c2ccc(OC)cc2)cc1OCC`, the values for the inhibition in test [1], in test [2] and in test [3] were -1.17%, 4.75% and -0.16%, respectively.

As for `OC(CNC1CCCCC1)Cn1c2ccc(Br)cc2c2cc(Br)ccc21` (stereo not given), the inhibition is 0.51% in test [1], 0.28% in test [2] and 0.64% in test [3].

`CC(C)(NCc1ncc[nH]1)c1nc(-c2ccc(Cl)c(O)c2)c(-c2ccncc2)[nH]1`: the inhibition is 2.76% in test [1], 3.34% in test [2] and 3.01% in test [3].

`COc1ccc(C2CCN(CCCCNC(=O)c3ccc(NC(=O)c4ccc(Cl)cc4)cc3)C2)c(OC)c1` (stereo not given): the inhibition is -0.08% in test [1], 0.01% in test [2] and 0.7% in test [3].

These data come from ChEMBL document CHEMBL3433997, “St. Jude Leishmania screening dataset” (2016).
